# From paper PMC7862700, “An all-to-all approach to the identification of sequence-specific readers for epigenetic DNA modifications on cytosine”
# How the values were obtained:
# Test in all cases: DAPPL (digital affinity profiling via proximity ligation, sequencing); 10 mM Tris-HCl pH 7.5, 50 mM NaCl, 1 mM DTT, 4% glycerol, room temperature, 30 min; GST-TFs on glutathione beads, 16-mer random dsDNA library, 0.1% formaldehyde crosslink after washing; high values mean tight binding
# [1] = biological target: T1, FLI1 (Homo sapiens, UniProt Q01543 1-452); conditions: protein: recombinant; tags: N-terminal GST; dsDNA, one strand shown
# T1 sequence: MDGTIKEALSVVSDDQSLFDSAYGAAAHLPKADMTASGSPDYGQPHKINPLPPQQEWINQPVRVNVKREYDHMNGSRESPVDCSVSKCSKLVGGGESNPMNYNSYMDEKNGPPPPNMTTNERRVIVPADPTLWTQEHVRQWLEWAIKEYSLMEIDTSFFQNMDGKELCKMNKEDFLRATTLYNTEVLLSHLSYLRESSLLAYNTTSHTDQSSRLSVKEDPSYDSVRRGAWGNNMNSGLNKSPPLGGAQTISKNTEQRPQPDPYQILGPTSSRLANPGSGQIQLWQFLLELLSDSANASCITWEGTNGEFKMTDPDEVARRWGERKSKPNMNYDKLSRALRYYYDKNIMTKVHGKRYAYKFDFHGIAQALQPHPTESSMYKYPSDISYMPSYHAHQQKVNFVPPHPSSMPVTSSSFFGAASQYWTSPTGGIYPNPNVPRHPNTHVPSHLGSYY
# In short: (§1)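 After expression in yeast as GST fusions, human transcription factors were bound to glutathione beads, DNA-barcoded and mixed with a tag-only sample. The pools were incubated with 200 nmole of a 16-mer random double-stranded DNA library in Tris/NaCl/DTT/glycerol buffer (30 min, room temperature), washed and crosslinked with 0.1% formaldehyde. Proximity ligation with BsaI/T4 ligase ran for 1 h at 37 °C, before PCR amplification and sequencing on an Illumina NextSeq500. Binding signal is a hexamer's read frequency for a factor divided by its frequency for the tag-only sample.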
# [2] = biological target: T2, ELK1 (Homo sapiens, UniProt P19419 1-428); conditions: protein: recombinant; tags: N-terminal GST; dsDNA, one strand shown
# T2 sequence: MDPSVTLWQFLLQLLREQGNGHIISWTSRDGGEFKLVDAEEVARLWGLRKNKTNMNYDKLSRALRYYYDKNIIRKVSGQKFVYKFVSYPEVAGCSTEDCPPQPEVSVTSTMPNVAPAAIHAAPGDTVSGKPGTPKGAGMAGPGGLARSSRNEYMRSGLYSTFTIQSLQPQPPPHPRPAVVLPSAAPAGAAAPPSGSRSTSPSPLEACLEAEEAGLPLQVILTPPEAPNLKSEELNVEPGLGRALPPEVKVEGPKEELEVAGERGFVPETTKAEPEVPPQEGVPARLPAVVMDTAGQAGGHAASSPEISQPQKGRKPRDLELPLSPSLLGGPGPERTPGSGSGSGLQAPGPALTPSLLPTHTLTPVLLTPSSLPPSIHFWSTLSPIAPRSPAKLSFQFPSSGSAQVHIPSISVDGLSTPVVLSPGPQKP
# In short: as §1
# [3] = biological target: T3, GABPA (Homo sapiens, UniProt Q06546 1-454); conditions: protein: recombinant; tags: N-terminal GST; dsDNA, one strand shown
# T3 sequence: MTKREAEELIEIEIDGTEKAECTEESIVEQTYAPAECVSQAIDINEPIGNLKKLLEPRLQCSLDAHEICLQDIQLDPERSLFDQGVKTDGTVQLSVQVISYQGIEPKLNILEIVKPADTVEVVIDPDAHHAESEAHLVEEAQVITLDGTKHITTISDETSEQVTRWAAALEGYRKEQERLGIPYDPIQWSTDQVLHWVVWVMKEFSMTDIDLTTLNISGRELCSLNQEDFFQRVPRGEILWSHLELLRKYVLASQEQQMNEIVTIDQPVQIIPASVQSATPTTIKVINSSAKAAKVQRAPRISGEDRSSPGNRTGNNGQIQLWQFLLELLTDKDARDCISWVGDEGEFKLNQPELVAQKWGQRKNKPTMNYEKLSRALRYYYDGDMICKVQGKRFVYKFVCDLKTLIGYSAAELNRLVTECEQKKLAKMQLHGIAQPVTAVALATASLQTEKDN
# In short: as §1
# [4] = biological target: T4, ERG (Homo sapiens, UniProt P11308 1-479); conditions: protein: recombinant; tags: N-terminal GST; dsDNA, one strand shown
# T4 sequence: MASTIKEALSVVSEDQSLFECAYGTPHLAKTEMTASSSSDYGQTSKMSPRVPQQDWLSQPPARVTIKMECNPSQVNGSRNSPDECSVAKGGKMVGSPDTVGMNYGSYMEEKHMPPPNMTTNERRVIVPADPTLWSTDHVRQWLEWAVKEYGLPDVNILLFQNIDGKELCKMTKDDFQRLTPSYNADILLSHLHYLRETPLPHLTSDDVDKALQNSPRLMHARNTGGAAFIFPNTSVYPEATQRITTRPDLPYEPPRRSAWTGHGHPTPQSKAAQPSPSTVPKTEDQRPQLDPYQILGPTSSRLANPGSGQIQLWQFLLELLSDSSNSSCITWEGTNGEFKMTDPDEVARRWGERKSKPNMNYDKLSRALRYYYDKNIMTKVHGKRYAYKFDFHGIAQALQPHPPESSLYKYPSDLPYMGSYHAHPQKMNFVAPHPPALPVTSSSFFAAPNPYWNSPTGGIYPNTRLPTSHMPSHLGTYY
# In short: as §1
# [5] = biological target: ELF1 (Homo sapiens, UniProt P32519 1-619); conditions: protein: recombinant; tags: N-terminal GST; dsDNA, one strand shown
# In short: as §1
# [6] = biological target: T5, EHF (Homo sapiens, UniProt Q9NZC4 1-300); conditions: protein: recombinant; tags: N-terminal GST; dsDNA, one strand shown
# T5 sequence: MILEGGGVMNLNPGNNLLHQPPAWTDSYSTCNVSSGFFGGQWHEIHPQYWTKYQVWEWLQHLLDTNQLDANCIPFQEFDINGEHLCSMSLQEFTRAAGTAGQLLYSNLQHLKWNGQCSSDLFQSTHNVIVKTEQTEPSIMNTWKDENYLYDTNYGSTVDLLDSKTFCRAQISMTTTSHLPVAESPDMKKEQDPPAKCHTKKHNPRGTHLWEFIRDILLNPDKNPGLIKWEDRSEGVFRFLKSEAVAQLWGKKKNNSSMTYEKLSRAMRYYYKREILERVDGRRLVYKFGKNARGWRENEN
# In short: as §1
# [7] = biological target: SPI1 (Homo sapiens, UniProt P17947 1-270); conditions: protein: recombinant; tags: N-terminal GST; dsDNA, one strand shown
# In short: as §1
# [8] = biological target: SPIB (Homo sapiens, UniProt Q01892 1-262); conditions: protein: recombinant; tags: N-terminal GST; dsDNA, one strand shown
# In short: as §1
# [9] = biological target: T6, ELK3 (Homo sapiens, UniProt P41970 1-407); conditions: protein: recombinant; tags: N-terminal GST; dsDNA, one strand shown
# T6 sequence: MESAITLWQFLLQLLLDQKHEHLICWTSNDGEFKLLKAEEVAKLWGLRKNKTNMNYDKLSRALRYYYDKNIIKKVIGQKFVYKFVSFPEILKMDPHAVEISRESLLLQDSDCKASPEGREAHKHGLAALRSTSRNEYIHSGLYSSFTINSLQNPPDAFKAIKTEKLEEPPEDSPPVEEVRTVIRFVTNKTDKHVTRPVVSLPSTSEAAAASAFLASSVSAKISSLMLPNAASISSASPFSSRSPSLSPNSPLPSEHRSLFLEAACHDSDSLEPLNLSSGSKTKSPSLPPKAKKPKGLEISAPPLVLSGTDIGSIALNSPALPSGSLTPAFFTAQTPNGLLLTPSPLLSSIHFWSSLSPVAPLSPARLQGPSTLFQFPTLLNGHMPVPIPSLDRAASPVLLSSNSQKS
# In short: as §1
# [10] = biological target: T7, FEV (Homo sapiens, UniProt Q99581 1-238); conditions: protein: recombinant; tags: N-terminal GST; dsDNA, one strand shown
# T7 sequence: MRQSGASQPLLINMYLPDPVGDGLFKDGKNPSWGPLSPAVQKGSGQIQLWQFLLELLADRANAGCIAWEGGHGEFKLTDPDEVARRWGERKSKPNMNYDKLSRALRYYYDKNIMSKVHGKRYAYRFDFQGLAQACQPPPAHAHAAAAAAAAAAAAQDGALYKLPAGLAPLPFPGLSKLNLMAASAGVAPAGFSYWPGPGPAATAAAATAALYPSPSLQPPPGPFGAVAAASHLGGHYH
# In short: as §1
# [11] = biological target: ETV5 (Homo sapiens, UniProt P41161 1-510); conditions: protein: recombinant; tags: N-terminal GST; dsDNA, one strand shown
# In short: as §1
# [12] = biological target: HSF1 (Homo sapiens, UniProt Q00613 1-529); conditions: protein: recombinant; tags: N-terminal GST; chain copies: 3; dsDNA, one strand shown
# In short: as §1
# [13] = biological target: T8, SPIC (Homo sapiens, UniProt Q8N5J4 1-248); conditions: protein: recombinant; tags: N-terminal GST; dsDNA, one strand shown
# T8 sequence: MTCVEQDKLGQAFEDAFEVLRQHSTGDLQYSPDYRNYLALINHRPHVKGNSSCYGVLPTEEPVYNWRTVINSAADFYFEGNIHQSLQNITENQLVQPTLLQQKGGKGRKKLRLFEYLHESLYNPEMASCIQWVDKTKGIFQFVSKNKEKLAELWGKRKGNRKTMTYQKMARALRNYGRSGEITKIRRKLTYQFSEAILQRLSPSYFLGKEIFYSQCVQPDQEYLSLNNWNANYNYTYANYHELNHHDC
# In short: as §1
# [14] = biological target: ELF4 (Homo sapiens, UniProt Q99607 1-663); conditions: protein: recombinant; tags: N-terminal GST; dsDNA, one strand shown
# In short: as §1
# [15] = biological target: T9, ELK4 (Homo sapiens, UniProt P28324-2 1-405); conditions: protein: recombinant; tags: N-terminal GST; dsDNA, one strand shown
# T9 sequence: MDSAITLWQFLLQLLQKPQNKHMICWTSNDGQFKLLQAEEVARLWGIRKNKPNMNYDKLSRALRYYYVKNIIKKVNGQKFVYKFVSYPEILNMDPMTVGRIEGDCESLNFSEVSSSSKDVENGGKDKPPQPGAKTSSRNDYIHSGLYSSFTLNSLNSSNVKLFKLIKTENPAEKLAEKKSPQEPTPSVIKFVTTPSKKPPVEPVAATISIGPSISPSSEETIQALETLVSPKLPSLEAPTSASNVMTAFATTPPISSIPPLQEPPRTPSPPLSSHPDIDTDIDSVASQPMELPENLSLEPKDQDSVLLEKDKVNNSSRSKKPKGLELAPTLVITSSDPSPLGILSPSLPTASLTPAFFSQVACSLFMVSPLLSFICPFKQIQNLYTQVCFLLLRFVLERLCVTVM
# In short: as §1
# [16] = biological target: T10, ETV2 (Homo sapiens, UniProt O00321 1-342); conditions: protein: recombinant; tags: N-terminal GST; dsDNA, one strand shown
# T10 sequence: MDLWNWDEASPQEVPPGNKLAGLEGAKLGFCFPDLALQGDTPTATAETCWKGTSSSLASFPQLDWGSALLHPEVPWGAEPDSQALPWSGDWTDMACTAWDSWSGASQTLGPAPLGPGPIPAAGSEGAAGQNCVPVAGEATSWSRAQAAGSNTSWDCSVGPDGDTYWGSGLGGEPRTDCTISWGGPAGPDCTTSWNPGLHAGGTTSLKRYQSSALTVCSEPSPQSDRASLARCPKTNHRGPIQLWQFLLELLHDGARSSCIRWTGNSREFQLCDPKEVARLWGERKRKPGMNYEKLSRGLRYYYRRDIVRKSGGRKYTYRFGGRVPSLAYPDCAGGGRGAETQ
# In short: as §1
# [17] = biological target: T11, ELF3 (Homo sapiens, UniProt P78545 1-371); conditions: protein: recombinant; tags: N-terminal GST; dsDNA, one strand shown
# T11 sequence: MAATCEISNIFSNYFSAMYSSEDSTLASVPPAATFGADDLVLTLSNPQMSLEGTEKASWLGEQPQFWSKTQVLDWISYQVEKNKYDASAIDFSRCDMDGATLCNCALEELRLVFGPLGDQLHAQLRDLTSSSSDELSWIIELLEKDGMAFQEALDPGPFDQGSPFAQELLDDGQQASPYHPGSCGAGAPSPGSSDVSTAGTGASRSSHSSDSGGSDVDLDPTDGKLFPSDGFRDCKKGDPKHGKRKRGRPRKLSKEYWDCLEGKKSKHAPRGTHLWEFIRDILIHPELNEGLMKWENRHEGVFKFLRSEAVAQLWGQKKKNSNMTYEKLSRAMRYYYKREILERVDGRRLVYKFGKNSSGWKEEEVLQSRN
# In short: as §1
# [18] = biological target: CRX (Homo sapiens, UniProt O43186 1-299); conditions: protein: recombinant; tags: N-terminal GST; dsDNA, one strand shown
# In short: as §1
# [19] = biological target: ETV1 (Homo sapiens, UniProt P50549 1-477); conditions: protein: recombinant; tags: N-terminal GST; dsDNA, one strand shown
# In short: as §1
# ELF4, sequence (Q99607 whole entry): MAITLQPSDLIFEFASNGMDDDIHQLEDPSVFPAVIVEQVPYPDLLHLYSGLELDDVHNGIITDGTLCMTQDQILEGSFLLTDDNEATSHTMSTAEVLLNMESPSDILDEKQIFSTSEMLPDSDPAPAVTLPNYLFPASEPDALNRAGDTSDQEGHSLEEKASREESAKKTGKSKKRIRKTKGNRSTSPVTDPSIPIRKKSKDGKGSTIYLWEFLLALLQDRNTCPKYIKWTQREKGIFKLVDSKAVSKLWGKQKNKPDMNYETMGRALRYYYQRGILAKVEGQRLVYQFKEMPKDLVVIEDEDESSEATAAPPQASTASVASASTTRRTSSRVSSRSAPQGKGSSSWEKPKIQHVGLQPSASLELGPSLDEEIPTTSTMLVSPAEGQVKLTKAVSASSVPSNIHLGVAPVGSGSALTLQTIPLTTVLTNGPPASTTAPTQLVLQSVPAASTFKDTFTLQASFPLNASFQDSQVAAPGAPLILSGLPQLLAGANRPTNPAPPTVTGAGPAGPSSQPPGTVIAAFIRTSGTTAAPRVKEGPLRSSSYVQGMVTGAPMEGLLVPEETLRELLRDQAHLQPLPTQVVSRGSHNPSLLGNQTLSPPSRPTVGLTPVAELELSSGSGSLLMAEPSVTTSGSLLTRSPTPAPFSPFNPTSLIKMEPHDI
# ETV5, sequence (P41161 whole entry): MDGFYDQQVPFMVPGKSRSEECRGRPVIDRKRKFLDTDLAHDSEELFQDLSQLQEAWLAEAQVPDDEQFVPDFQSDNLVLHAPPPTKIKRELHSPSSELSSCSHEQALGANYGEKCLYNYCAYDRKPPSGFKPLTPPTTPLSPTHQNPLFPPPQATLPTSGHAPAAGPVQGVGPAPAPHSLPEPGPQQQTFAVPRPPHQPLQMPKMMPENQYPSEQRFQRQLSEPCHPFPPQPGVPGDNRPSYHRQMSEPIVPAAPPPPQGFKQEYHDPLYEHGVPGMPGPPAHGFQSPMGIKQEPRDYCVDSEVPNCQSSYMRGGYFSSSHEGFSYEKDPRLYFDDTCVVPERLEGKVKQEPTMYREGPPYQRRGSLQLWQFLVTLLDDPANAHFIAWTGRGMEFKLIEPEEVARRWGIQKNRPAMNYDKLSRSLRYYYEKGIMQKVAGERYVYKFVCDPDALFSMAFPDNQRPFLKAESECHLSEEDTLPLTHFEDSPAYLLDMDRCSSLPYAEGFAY
# CRX, sequence (O43186 whole entry): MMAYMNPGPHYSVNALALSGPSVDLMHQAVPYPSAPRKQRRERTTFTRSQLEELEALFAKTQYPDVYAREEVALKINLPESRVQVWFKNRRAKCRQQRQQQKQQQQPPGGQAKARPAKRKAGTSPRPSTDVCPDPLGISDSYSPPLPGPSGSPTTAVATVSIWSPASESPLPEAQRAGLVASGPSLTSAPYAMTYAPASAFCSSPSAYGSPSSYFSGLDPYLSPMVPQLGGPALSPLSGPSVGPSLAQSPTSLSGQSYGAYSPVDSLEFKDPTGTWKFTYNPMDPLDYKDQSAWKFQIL
# HSF1, sequence (Q00613 whole entry): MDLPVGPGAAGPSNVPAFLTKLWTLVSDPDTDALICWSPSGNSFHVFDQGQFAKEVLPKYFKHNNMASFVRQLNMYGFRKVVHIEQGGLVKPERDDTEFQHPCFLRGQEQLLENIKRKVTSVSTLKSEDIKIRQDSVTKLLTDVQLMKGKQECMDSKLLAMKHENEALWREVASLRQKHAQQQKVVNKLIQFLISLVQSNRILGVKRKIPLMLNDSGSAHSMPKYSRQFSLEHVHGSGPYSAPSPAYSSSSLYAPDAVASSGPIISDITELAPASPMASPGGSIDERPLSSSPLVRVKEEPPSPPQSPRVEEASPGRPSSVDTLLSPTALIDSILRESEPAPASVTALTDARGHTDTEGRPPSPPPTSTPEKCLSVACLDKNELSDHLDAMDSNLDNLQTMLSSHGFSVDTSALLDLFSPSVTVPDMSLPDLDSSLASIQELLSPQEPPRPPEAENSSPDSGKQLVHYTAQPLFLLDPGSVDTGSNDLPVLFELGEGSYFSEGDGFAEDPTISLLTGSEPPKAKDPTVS
# ELF1, sequence (P32519 whole entry): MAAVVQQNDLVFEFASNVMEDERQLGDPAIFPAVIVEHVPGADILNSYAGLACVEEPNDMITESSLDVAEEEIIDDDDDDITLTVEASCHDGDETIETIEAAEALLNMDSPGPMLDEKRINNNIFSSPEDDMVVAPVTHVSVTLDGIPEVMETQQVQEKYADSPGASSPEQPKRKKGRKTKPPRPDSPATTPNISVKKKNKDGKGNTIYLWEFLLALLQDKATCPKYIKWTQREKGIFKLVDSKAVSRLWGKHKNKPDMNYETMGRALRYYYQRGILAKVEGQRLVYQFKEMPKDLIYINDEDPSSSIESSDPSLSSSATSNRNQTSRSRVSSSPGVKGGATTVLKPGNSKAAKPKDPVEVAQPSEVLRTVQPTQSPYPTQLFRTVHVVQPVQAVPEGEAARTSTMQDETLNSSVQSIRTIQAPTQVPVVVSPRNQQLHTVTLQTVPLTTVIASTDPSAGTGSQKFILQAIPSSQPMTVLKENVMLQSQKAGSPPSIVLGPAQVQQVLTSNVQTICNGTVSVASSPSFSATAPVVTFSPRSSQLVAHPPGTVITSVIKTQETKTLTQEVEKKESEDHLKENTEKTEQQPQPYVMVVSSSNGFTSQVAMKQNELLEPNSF
# SPIB, sequence (Q01892 whole entry): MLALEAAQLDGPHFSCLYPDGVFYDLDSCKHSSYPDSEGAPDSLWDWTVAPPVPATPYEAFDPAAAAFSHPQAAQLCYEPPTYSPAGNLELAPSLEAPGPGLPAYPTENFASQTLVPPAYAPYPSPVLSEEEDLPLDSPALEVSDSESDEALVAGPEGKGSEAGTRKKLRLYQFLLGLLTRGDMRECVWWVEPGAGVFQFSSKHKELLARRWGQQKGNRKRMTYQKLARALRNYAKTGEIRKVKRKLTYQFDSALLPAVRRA
# ETV1, sequence (P50549 whole entry): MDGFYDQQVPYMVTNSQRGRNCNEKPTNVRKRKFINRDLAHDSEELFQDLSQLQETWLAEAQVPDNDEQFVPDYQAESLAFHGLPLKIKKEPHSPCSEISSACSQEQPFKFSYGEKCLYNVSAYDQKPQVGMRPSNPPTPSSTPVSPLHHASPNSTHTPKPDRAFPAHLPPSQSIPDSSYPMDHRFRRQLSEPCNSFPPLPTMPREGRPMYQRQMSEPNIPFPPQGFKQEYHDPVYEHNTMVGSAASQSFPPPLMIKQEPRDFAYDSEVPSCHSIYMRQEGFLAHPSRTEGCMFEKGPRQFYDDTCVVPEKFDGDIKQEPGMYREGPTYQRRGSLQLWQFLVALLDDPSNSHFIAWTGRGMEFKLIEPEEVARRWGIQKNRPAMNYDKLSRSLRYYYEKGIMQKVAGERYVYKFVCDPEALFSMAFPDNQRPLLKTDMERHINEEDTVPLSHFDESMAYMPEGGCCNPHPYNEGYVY
sequence,measurement,setting,value
TATTAA,binding signal,[1],"1.17 fold enrichment (6-mer frequency, TF over GST control)"
same,binding signal,[2],"1.13 fold enrichment (6-mer frequency, TF over GST control)"
same,binding signal,[3],"1.16 fold enrichment (6-mer frequency, TF over GST control)"
same,binding signal,[4],"1.12 fold enrichment (6-mer frequency, TF over GST control)"
same,binding signal,[5],"1.22 fold enrichment (6-mer frequency, TF over GST control)"
same,binding signal,[6],"1.09 fold enrichment (6-mer frequency, TF over GST control)"
same,binding signal,[7],"1.06 fold enrichment (6-mer frequency, TF over GST control)"
same,binding signal,[8],"1.23 fold enrichment (6-mer frequency, TF over GST control)"
same,binding signal,[9],"1.2 fold enrichment (6-mer frequency, TF over GST control)"
same,binding signal,[10],"1.14 fold enrichment (6-mer frequency, TF over GST control)"
same,binding signal,[11],"1.13 fold enrichment (6-mer frequency, TF over GST control)"
same,binding signal,[12],"1.82 fold enrichment (6-mer frequency, TF over GST control)"
same,binding signal,[13],"1.12 fold enrichment (6-mer frequency, TF over GST control)"
same,binding signal,[14],"1.16 fold enrichment (6-mer frequency, TF over GST control)"
same,binding signal,[15],"1.02 fold enrichment (6-mer frequency, TF over GST control)"
same,binding signal,[16],"1.09 fold enrichment (6-mer frequency, TF over GST control)"
same,binding signal,[17],"1.06 fold enrichment (6-mer frequency, TF over GST control)"
same,binding signal,[18],"2.83 fold enrichment (6-mer frequency, TF over GST control)"
same,binding signal,[19],"1.14 fold enrichment (6-mer frequency, TF over GST control)"
